# Test results taken from PubChem BioAssay AID777 (Sanford-Burnham Center for Chemical Genomics, 2007).
# About 19,000 (20%) of roughly 96,000 compounds were called active. Only a sample is shown. Unmarked numbers belong to inactive results.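 How the source made its calls: active means blocking of liver enzyme CYP2C9 beyond about 50% at 5 µM (limit read from the data); inactive means the rest.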
# Biological target: Cytochrome P450 2C9 (Homo sapiens) (UniProt P11712)
# Assay: blockers of cytochrome P450 2C9 activity – biochemical, luminescence, ADME assay, primary screen (AID 777)
# Conditions: CYP2C9 Supersomes, luciferin-H conversion, at 5 µM, stronger effect = higher value
# Chain of Cytochrome P450 2C9 (Homo sapiens) (P11712 whole entry, looked up): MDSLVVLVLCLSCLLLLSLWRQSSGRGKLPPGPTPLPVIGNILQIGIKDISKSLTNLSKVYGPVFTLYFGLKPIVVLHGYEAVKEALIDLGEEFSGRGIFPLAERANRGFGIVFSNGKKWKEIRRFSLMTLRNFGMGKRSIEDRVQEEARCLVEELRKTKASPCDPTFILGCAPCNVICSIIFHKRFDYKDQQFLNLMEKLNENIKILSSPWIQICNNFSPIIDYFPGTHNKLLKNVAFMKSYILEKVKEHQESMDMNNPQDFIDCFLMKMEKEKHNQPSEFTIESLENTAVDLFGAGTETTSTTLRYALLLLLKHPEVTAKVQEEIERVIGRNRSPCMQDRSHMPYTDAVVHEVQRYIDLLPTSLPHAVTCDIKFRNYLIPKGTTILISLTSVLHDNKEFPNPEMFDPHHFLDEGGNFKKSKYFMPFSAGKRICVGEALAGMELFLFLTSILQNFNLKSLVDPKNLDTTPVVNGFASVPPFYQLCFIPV
row,Structure (SMILES),inhibition
1,Fc1ccc(Cn2nnnc2C(c2cccs2)N2CCCCCC2)cc1 (configuration not stated),83.4% (active)
2,O=C(O)CCC(=O)NCc1ccc(C(=O)O)cc1,6.1%
3,O=C(CSc1nnc(-c2cccs2)n1Cc1ccccc1)N1CCc2ccccc2C1,48%
4,Cc1cccc(-n2c(N)c(C(=O)N3CCN(C)CC3)sc2=S)c1,19.9%
5,Cc1cnc(NC(=O)C2CCCC2)s1,10.7%
6,C#CCSc1nnc(-c2sc3ccccc3c2Cl)o1,26.7%
7,CCCCSc1[nH]c(=O)c(C(=O)OCC)cc1C#N,19.4%
8,COCCN(C(=O)c1ccco1)c1nnc(-c2ccc(OC)cc2)s1,9%
9,CCN(CC)S(=O)(=O)c1cccc(C(=O)NCC(=O)OCC(=O)NCc2ccccc2)c1,63.3% (active)
10,Cc1ccccc1C(=O)N1CCC(C(=O)Nc2ccc(S(=O)(=O)N(C)C(C)C)cc2)CC1,61.2% (active)
11,Cc1ccccc1OC/C(O)=C(\C#N)c1nc2ccccc2[nH]1,45.5%
12,O=C(CSc1nnnn1-c1ccc2c(c1)CCC2)Nc1ccc2c(c1)OCCO2,0.6%
13,COc1cccc2c(=O)n(CC(=O)N3CCCCCC3)ccc12,-29.3%
14,Cc1ccc(N(NC(=O)C(C)(C)O)C(=O)c2ccccc2)cc1C,2.5%
15,O=[N+]([O-])c1ccc(Oc2ccc(F)cc2Br)c2ccncc12,6.1%
16,CSCCC(NC(=O)c1ccc(=O)n(C)n1)c1nc2ccccc2[nH]1 (configuration not stated),10.3%
17,OC(C#CCN1CCOCC1)(c1ccccc1)C1CCCCC1 (configuration not stated),30%
18,CCCCn1c(SCC(=O)NCCc2ccc(OC)c(OC)c2)nc2c1c(=O)n(C)c(=O)n2C,-17.3%
19,NC(=S)c1ccc(C(N)=S)o1,23.3%
20,CC(C)CCNc1nc(N2CCCC2)c2c(c1C#N)CCN(C)C2,69.7% (active)
21,O=C(CSc1nnc(-c2ccncc2)n1C1CCCCC1)Nc1ccccc1,38.6%
22,O=C(O)CSCc1nc2ccccc2s1,-9.7%
23,O=C(NCc1ccccc1)C1C(=O)N(Cc2ccccc2)C(=O)C1C1(O)CCCC1 (configuration not stated),33.6%
24,CC1CCCN(C(C(=O)Nc2ccc(C(C)C)cc2)c2ccc3c(c2)OCO3)C1 (configuration not stated),16.7%
25,CC(=O)Oc1cc2c(C(=O)NCCN3CCOCC3)c(C)oc2c2ccccc12,24.6%
26,COC(=O)C1C(=O)NCC1c1ccc(C)cc1 (configuration not stated),17.3%
27,Cc1ccc(S(=O)(=O)c2c(N)n(C)c3nc4ccccc4nc23)cc1,14.2%
